Here are results for seven molecules from PubChem BioAssay (NCATS).

Experiment [1] in a line: Cell Viability - Hek293 (AID 427;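 active means compounds whose dose-response curve shows a full or clear partial loss of cell viability, called from curve shape rather than a numeric limit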;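 further: potency means the concentration at half of the fitted maximal effect; cells exposed to compound for 40 hours at 37 °C before reading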). The note with it: qHTS. A digest of the protocol: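 qHTS, human embryonic kidney (adenovirus-transformed) cells; 40 hr cpd, 37 °C; CellTiter-Glo ATP luminescence. Norm: DMSO = 0, 100 uM tamoxifen = 100% inhibition. Hill-fit AC50.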
(qHTS replaces the single test concentration by a dilution series.)

Experiment [2] can be described thus: Cell Viability - N2a (AID 540).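 Further: cells exposed to compound for 40 h at 37 °C; plate controls were DMSO alone for no effect and tamoxifen control for full effect; nearly all actives have a fitted effect of over 45% in size.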 The note with it: N2a mouse neuroblastoma cell viability; activity change, negative = cytotoxicity: at 92.2 µM (top of the series). In outline:
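Luminescent ATP signal (CellTiter-Glo, 20 min at room temperature) served as the viability read-out after N2a cells were treated with compounds for 40 hours at 37 °C. Concentration-response data were fitted to the Hill equation for AC50.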

Experiment [3] is described as follows: Cell Viability - H-4-II-E (AID 543). Further: on the % scale 0 is the no-effect control and ±100 the full control effect; nearly all actives have a fitted effect of over 35% in size. The note with it: H-4-II-E rat hepatoma viability; series mostly up to 92.2 µM. A digest of the protocol: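 Luminescent ATP signal (CellTiter-Glo) served as the viability read-out, with cytotoxicity seen as a concentration-dependent ATP drop. Cells were treated for 40 hours in complete medium. AC50 values derive from Hill-equation modelling.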

A short description of experiment [4]: Cellular Toxicity (caspase-3) SHSY5Y (AID 657). Conditions: SH-SY5Y caspase-3 activation, DMSO zero, 10 µM staurosporine = 100%; series mostly up to 91.7 µM. A digest of the protocol:
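SH-SY5Y human neuroblastoma cells, 1500/well, exposed to compound for 16 hours at 37 °C in complete medium. Caspase-3/7 activity read by Caspase-Glo luminescence after 1 hr at room temperature, normalized to DMSO and 10 uM staurosporine; AC50 from Hill fit.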

The nature of experiment [5]: Cellular Toxicity (caspase-3) Renal Proximal Tubule (AID 667).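 Further: cells exposed to compound for 16 hours at 37 °C before detection; 0% = DMSO basal and 100% = 10 µM staurosporine.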 Conditions: renal proximal tubule cells; series mostly up to 91.7 µM. A digest of the protocol: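 Freshly isolated primary rat kidney proximal tubule cells, 1000/well, treated 16 hr at 37 °C, then Caspase-Glo 3/7 luminescence after 1 hr. Normalized to DMSO and 10 uM staurosporine; AC50 from Hill fit.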
Experiment [6] in a line: Cell Viability - LYMP2-003 (AID 965).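 Further: cells exposed to compounds for 24 h before reading; 0% = DMSO only and full effect = 92 µM tetraoctylammonium bromide; nearly all actives have a fitted effect of over 50% in size.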 The note with it: LYMP2-003 lymphoblastoid cell viability; series mostly up to 92.2 µM. A digest of the protocol:
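Human lymphoblastoid LYMP2-003 cells, 2500/well, exposed to compounds for 24 h at 37 C in complete medium. Viability read as intracellular ATP by CellTiter-Glo luminescence; AC50 from Hill-equation fits of qHTS concentration-response data.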

A short description of experiment [7]: Cell Viability - LYMP2-009 (AID 968).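 Further: 0% = DMSO alone and the full-kill end = tetraoctylammonium bromide at 92 µM; nearly all actives have a fitted effect of over 55% in size.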 Conditions: LYMP2-009 lymphoblastoid cell viability; series mostly up to 92.2 µM.
Experiment [8] is described as follows: Cell Viability - LYMP2-013 (AID 970).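 Further: 0% = DMSO only and full inhibition = tetraoctylammonium bromide control; nearly all actives have a fitted effect of over 55% in size.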 Conditions: LYMP2-013 lymphoblastoid cells viability; series mostly up to 92.2 µM. A digest of the protocol: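 qHTS; 2500 lymphoblastoid cells/well; 5 hr 37 C settle; cpd 24 hr 37 C; CellTiter-Glo, 30 min RT; luminescence. AC50 = Hill fit.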
A short description of experiment [9]: Cell Viability - LYMP2-017 (AID 972). Further: on the % scale 0 is the no-effect control and ±100 the full control effect; nearly all actives have a fitted effect of over 55% in size. The note with it: LYMP2-017 lymphoblastoid cell viability; series mostly up to 92.2 µM. In outline:
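2500 cells/well, 5 h 37 C; cpd 24 h 37 C in complete medium; CellTiter-Glo, 30 min RT; luminescence (ATP). AC50 via Hill fit, qHTS.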

Experiment [10] is described as follows: Cell Viability - LYMP2-023 (AID 975).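 Further: cellular ATP measured by luciferase luminescence as viability proxy; plate controls were DMSO only for no effect and 92 µM tetraoctylammonium bromide control for full effect; nearly all actives have a fitted effect of over 55% in size.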 The note with it: LYMP2-023 lymphoblastoid cell viability; series mostly up to 92.2 µM. A digest of the protocol:
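2500 cells/well, 5 hr 37 C; cpd 24 hr 37 C; CellTiter-Glo, 30 min RT; luminescence. qHTS conc-response, Hill fit -> AC50. Pos ctrl tetraoctylammonium bromide.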

The nature of experiment [11]: Cell Viability - LYMP2-016 (AID 984). The note with it: LYMP2-016 lymphoblastoid cell viability, qHTS; series mostly up to 92.2 µM. A digest of the protocol: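 Human lymphoblastoid LYMP2-016 cells, 2500 per well, treated with compounds for 24 h at 37 C. Viability read as intracellular ATP by CellTiter-Glo luminescence after 30 min at room temperature; AC50 from Hill fits of concentration-response.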

The target of experiment [12] is Vitamin D3 receptor (Homo sapiens) (UniProt P11473). As to the kind of experiment: qHTS assay for small molecule antagonists of vitamin D receptor signaling (AID 588541; calls by dose curve;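 further: receptor activated by calcitriol during compound treatment; on the % scale 0 is the no-effect control and ±100 the full control effect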). The note with it: HEK293T VDR-UAS-bla, beta-lactamase ratio, antagonist mode; series mostly up to 76.7 µM. In outline: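 Antagonist-mode beta-lactamase reporter assay: HEK293T VDR-UAS-bla cells were exposed to titrated compound alongside 1-alpha,25-dihydroxyvitamin D3 at 3 nM final for 16 h. Values were normalized to the 50 nM agonist control and DMSO basal, with IC50 and efficacy from Hill equation fits.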

Experiment [13] can be described thus: qHTS assay for small molecule agonists of retinoid X receptor alpha signaling (AID 588544). The note with it: HEK293T RXRa-UAS-bla, beta-lactamase reporter, 18 h; 530 nm emission.
Experiment [14] in a line: qHTS assay for small molecule activators of the p53 signaling pathway (AID 651743; active means well fitted activation curve with a large enough effect in the signal ratio, not every such curve was filed as active; the % refers to the signal ratio; further: % of control where 0% means no effect). The note with it: HCT-116 p53RE-bla, beta-lactamase FRET ratio, 16 h; activation: stronger effect = higher value. A digest of the protocol:
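Read-out is fluorescence intensity from the LiveBLAzer B/G FRET substrate, added for 2 hours at room temperature after HCT-116 p53RE-bla cells had been incubated with compounds for 16 hours at 37 C.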

Experiment [15] can be described thus: qHTS assay for small molecule agonists of the antioxidant response element (ARE) signaling pathway measured by Nrf2-dependant transcriptional activity - cell viability counter screen (AID 720653; active means well fitted curve in the direction sought with a large enough effect in the repeat runs; an effect the other way counts as inactive or inconclusive; further: on the % scale 0 is the no-effect control and ±100 the full control effect). The note with it: ARE-bla HepG2 viability, CellTiter-Glo ATP luminescence, 16 h; stronger effect = lower value. A digest of the protocol: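 Cytotoxicity counter screen: intracellular ATP quantified by CellTiter-Glo luminescence in the same ARE-bla HepG2 plates, after 16 h compound exposure and a 2 h beta-lactamase substrate step.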

Experiment [16] in a line: qHTS assay for cell viability of HEK293 cells (AID 743288). Further: on the % scale 0 is the no-effect control and ±100 the full control effect; nearly all actives have a fitted effect of over 50% in size. Conditions: ATP luminescence (CellTiter-Glo), 18 h, stronger effect = lower value. In outline:
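Parental HEK293 cells, 2,000 per well, preincubated at least 5 h at 37 C, then exposed to compounds in DMSO for 18 h at 37 C. Viability by CellTiter-Glo ATP luminescence after 30 min at room temperature.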

A short description of experiment [17]: Cellular Toxicity (caspase-3) Mesangial (AID 660).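 Further: cells exposed to compound for 16 h before the caspase read.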 The note with it: mesangial cells, normalized: DMSO 0%, 100 µM tamoxifen 100%; series mostly up to 91.7 µM. In outline: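 Mesangial cells, 1000/well, 5 h settle at 37 °C; compound 16 h, 37 °C; Caspase-Glo 3/7 reagent 20 min RT; luminescence. Norm.: DMSO = 0%, tamoxifen 100 uM = 100%. AC50, Hill fit.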
Experiment [18] can be described thus: Cellular Toxicity (caspase-3) SK-N-SH (AID 661).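 Further: 0% = DMSO basal and 100% = 10 µM staurosporine.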 Conditions: SK-N-SH caspase-3 activation, qHTS; series mostly up to 91.7 µM. In outline:
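Human neuroblastoma SK-N-SH, 1500 cells/well, 5 hr pre-incubation, then compound 16 hr, 37 °C. Caspase-Glo 3/7 reagent, 1 hr RT, luminescence. Norm. to DMSO/10 uM staurosporine; Hill-fit AC50.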

Experiment [19] is described as follows: Cell Viability - LYMP1-003 - Assay at 24 hr (AID 963).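 Further: plate controls were DMSO only for no effect and tetraoctylammonium bromide positive control for full effect.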 The note with it: LYMP1-003 lymphoblastoid cell viability; series mostly up to 92.2 µM. In outline:
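Cells seeded at 2500/well, 5 hr at 37 C; compounds added; 24 hr at 37 C; CellTiter-Glo added, 30 min room temperature; luminescence read. Decrease in ATP taken as cytotoxicity, AC50 from Hill modelling.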

Experiment [20] in a line: Cell Viability - LYMP2-005 (AID 967).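 Further: plate controls were DMSO only for no effect and 92 µM tetraoctylammonium bromide control for full effect.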 The note with it: LYMP2-005 lymphoblastoid cell viability; series mostly up to 92.2 µM. In outline: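 Human lymphoblastoid LYMP2-005 cells, 2,500 per well in complete medium, rested 5 h at 37C then compound-treated 24 h at 37C. Intracellular ATP read by CellTiter-Glo luminescence after 30 min at room temperature; AC50 from Hill-equation fits of concentration-response data.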

“And” between values parts separate entries of the source, which are not always exact repeats. Equal values may be shown once. Records with an inconclusive call do not appear. The source made the active and inactive calls. Unless noted, the call rests on the fitted dose curve; in most records, active means well fitted curve in the direction sought with a large enough effect; inconclusive means small, poorly fitted or top-dose-only effect, or another doubt; inactive means no such curve, though single readings can be large; an effect the other way counts as inactive or inconclusive. Some results are limits rather than exact numbers.

Sequence of Vitamin D3 receptor (Homo sapiens) (P11473 whole entry, looked up): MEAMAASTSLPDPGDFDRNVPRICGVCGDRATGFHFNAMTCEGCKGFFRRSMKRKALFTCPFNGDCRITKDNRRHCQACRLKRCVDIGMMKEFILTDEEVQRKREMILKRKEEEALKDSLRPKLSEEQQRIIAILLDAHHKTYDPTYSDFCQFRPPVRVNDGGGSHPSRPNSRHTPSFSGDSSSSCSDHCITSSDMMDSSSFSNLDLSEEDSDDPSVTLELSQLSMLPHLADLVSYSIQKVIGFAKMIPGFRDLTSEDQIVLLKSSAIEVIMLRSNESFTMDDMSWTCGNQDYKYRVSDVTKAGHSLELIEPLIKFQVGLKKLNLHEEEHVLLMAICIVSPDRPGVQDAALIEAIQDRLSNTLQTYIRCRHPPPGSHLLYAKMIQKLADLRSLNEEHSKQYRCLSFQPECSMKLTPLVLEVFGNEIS

Regarding `C=CCCC#N`, in [1], the Potency is > 92 µM (inactive). In addition, the Potency result in experiment [2], in experiment [3], in experiment [6], in experiment [7], in [8] and in experiment [9] was “inactive” throughout. Moreover, the Potency result in experiment [10] and in experiment [11] was “inactive” throughout. Further, the molecule was classed as inactive in [4], in experiment [5] and in experiment [12]. Moreover, the max response in [13] was -8.63%; in experiment [15], -16.2% (inactive); in experiment [16], -20.1% (inactive). The activation in experiment [14] is -2.14% (inactive).
For `CCSC(=O)N1CCCCCC1`, in [1], the Potency is > 92 µM (inactive). Moreover, the Potency entry in experiment [2], in experiment [3], in experiment [18], in experiment [6], in [20] and in [7] was “inactive” each time. Also, the Potency result in [8], in [9], in experiment [10] and in [11] was “inactive” throughout. In addition, the molecule was called inactive in [4], in experiment [17], in [5], in experiment [19] and in experiment [12]. Further, the max response in experiment [13] was -15.2% and -3.96%; in experiment [16] it was 2.92% (inactive) and -12.6% (inactive). Besides, the activation in experiment [14] was -3.15% (inactive) and 2.49% (inactive).
In the case of `N#C/C(N)=C(/N)C#N`, the Potency in [1] is > 92 µM (inactive). Moreover, the Potency entry in experiment [2], in experiment [3], in experiment [18], in experiment [6], in experiment [20] and in experiment [7] was “inactive” in each case. For the same molecule, the Potency result in [8], in experiment [9] and in experiment [11] was “inactive” each time. Further, the outcome in [4], in experiment [17], in [5], in experiment [19] and in [12] was inactive. In addition, the max response in experiment [13] is -4.63%; in experiment [16], -0.0232% (inactive). In addition, the activation in experiment [14] is 1.55% (inactive).
On to `BrC(Br)Br`, for which, in experiment [1], the Potency is > 92 µM (inactive). Also, the Potency result in experiment [2], in [3], in experiment [6], in experiment [20], in experiment [7] and in [9] was “inactive” throughout. Further, the Potency entry in experiment [10] and in experiment [11] was “inactive” each time. In addition, the molecule was called inactive in experiment [4], in experiment [17], in experiment [5] and in experiment [12]. The figures for the max response in [13], in experiment [15] and in [16] were 0.74%, -14.5% (inactive) and -3.11% (inactive), respectively.
Turning to `CC(C)OS(C)(=O)=O`, the Potency in experiment [1] was > 92 µM (inactive). In addition, the Potency result in experiment [2], in experiment [3], in experiment [18], in experiment [6], in [7] and in experiment [8] was “inactive” each time. The Potency result in experiment [9], in experiment [10] and in experiment [11] was “inactive” in each case. The outcome in experiment [4], in experiment [17], in [5], in experiment [19] and in [12] was inactive. The results for the max response in [13], in experiment [15] and in experiment [16] were -2.85%, -6.13% (inactive) and -1.94% (inactive), respectively. The activation in experiment [14] is -0.853% (inactive).
On to `CCCCOC(C)=O`, for which the Potency in experiment [1] was > 92 µM (inactive). Also, the Potency result in experiment [2], in experiment [3], in experiment [18], in experiment [6], in experiment [20] and in experiment [7] was “inactive” throughout. Also, the Potency entry in experiment [9] and in experiment [10] was “inactive” throughout. For the same molecule, the call in experiment [4], in [17], in experiment [5] and in experiment [19] was inactive. For the same molecule, the max response was 6.81% in experiment [13], 10.3% (inactive) in experiment [15] and -4.32% (inactive) in [16]. The activation in experiment [14] was -4.75% (inactive).
Regarding `ClC(Cl)Br`, the Potency in [1] was > 92 µM (inactive). The Potency result in experiment [2], in [3], in [18], in [6], in [20] and in [8] was “inactive” each time. The Potency entry in experiment [9], in experiment [10] and in experiment [11] was “inactive” throughout. Besides, the result in experiment [4], in experiment [17], in experiment [5], in [19] and in experiment [12] was inactive. In addition, the max response in experiment [13] is -4.86%; in experiment [15] it was 9.16% (inactive); in experiment [16], 7.42% (inactive).
